Source: PubChem BioAssay (The Scripps Research Institute Molecular Screening Center)
This is a sample that favours compounds with a hit; in the whole collection about 3.5% have one here.
TEAD-YAP block: TEAD-YAP interaction inhibition; HEK-TIYL cells, TEAD-Gal4/YAP UAS-luciferase luminescence; inhibition, % at 9.12 µM; actives 1.4% (n = 640,000); in the data active = inhibition above about 32%
GPR151 ag: activates the human receptor GPR151; actives 1% (n = 650,000); activation, % at 11.2 µM; PathHunter beta-arrestin GPR151 cells, luminescence; Q8TDV0; AID 1508602; in the data active = activation above about 4.9%
MITF primary: inhibitors of human MITF. AlphaScreen MITF homodimerization, bead proximity signal. AID 1259374. inhibition, % at 2.6 µM. actives 0.91% (n = 650,000); in the data active = inhibition above about 50%
FBW7 activator: human FBW7 E3 ligase activation, primary screen; Q969H0; actives 0.13% (n = 650,000); AlphaScreen FBW7–phospho-cyclin E peptide binding, activator screen; normalized activity (activation), % at 26.1 µM; in the data active = normalized activity above about 1.9%;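 note: purified mutant Fbw7 with reduced substrate affinity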
GPR151 conf act: confirmation of human GPR151 activators | shares compounds with GPR151 ag | GPR151 PathHunter beta-arrestin cells, luminescence, 90 min; % of EA-reagent control over plate median | activation, % at 11.2 µM | 6,700 tested, under 10 active;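 active = mean percent activation across replicates above the confirmation screen cutoff of 4.91%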
GPR119 ag: counter-screen for GPR151 activators: effect on human GPR119 | shares compounds with GPR151 ag | activation, % at 11.2 µM | actives 0.3% (n = 6,700) | GPR119 PathHunter beta-arrestin cells, luminescence, 90 min; 0 = compound-well median, 100 = enzyme-acceptor control;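 active = mean percent activation in the counterscreen above 29.09%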;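 note: counterscreen on off-target GPR119 to flag nonselective hits from the GPR151 activator screen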
Target sequence (Q8TDV5 whole entry, looked up): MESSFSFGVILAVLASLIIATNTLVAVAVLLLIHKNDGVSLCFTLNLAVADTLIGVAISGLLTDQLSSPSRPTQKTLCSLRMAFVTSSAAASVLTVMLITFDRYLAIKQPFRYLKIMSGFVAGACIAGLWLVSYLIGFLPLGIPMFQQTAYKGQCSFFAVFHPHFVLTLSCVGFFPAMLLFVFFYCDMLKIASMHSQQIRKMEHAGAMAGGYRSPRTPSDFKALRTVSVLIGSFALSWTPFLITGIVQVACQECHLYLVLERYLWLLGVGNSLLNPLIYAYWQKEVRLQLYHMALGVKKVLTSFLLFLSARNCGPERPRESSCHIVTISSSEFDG
Large screens that a line does not name were inactive (follow-up assays come after a bar, where shown).

Cc1ccccc1-n1c(O)c(C=NCCCC(C)C)c(=O)[nH]c1=O	GPR151 ag 8.5 | GPR151 conf act inactive | GPR119 ag inactive
O=S(=O)(c1cc(Cl)ccc1Cl)N1CCN(Cc2ccccc2)CC1	none
NS(=O)(=O)c1ccc(CCNC(=O)C(=O)Nc2ccccc2F)cc1	GPR151 ag 7.1 | GPR151 conf act inactive | GPR119 ag inactive
Fc1cccc(Nc2nc(Cl)nc(Cl)n2)c1	none
CCOC(=O)C(C(=O)NCc1ccccc1)C1CCCCC1 (centres undefined)	GPR151 ag 5.9 | GPR151 conf act inactive | GPR119 ag inactive
Cc1nc2ccc(N/C=C3\C(=O)C(C)(C)Oc4ccc5ccc(=O)oc5c43)cc2s1	GPR151 ag 5.8 | GPR151 conf act inactive | GPR119 ag inactive
CNC(=O)C1C2C=CC3(O2)C1C(=O)N(Cc1cccs1)C3C(=O)NC1CCCCC1 (centres undefined)	none
O=C(CCCOc1ccc(Cl)cc1)Nc1ccccc1F	none
COc1cc(C(=O)N(Cc2nc(-c3ccc(C)cc3)no2)C(C)C)cc(OC)c1OC	GPR151 ag 8.3 | GPR151 conf act inactive | GPR119 ag inactive
CCCCCNc1nc(-c2ccco2)c2c(c1C#N)CCCC2	none
COc1ccc(CN2CCN(C)CC2)cc1OCc1ccccc1	none
Cc1nc(N2CCC(C(N)=O)CC2)c2c(-c3cccs3)csc2n1	GPR151 ag 5.4 | GPR151 conf act inactive | GPR119 ag inactive
COc1cccc(OC)c1C(=O)N(Cc1nc(-c2ccc(C)cc2)no1)C(C)C	GPR151 ag 9.7 | GPR151 conf act inactive | GPR119 ag inactive
O=[N+]([O-])c1cccc(CN2CCC(N3CCCC3)CC2)c1	none
COCCCNC(=O)Nc1nnc(N(C)Cc2ccccc2)s1	none
COc1cccc(C(=O)COC(=O)c2cccc(NC(=O)c3ccccc3)c2)c1	GPR151 ag 6.1 | GPR151 conf act inactive | GPR119 ag inactive
Cc1ccc(-c2noc(CN(C(=O)CCN3C(=O)c4ccccc4C3=O)C(C)C)n2)cc1	GPR151 ag 5.1 | GPR151 conf act inactive | GPR119 ag inactive
CC(=O)Nc1ccc(S(=O)(=O)NCCNC(=O)c2ccccc2F)cc1	GPR151 ag 6.3 | GPR151 conf act inactive | GPR119 ag inactive
COc1ccc(Br)cc1CN1CCCC(C(N)=O)C1 (centres undefined)	none
COc1cc(NC(=O)c2cccnc2SC)ccc1N1CCCC1=O	none
O=C(C(=O)N1CCN(c2cccc(Cl)c2)CC1)N1CCCCC1	GPR151 ag 5.3 | GPR151 conf act inactive | GPR119 ag inactive
CN(C)CCOCCOc1ccc(Cl)cc1C(C)(C)C	none
Cc1cc(OCC(=O)Nc2cccnc2)cc(C)c1Br	none
Cc1nc2cnc(-c3ccc(O)cc3)cn2c1NC(=O)CC1CCOCC1	GPR151 ag 12 | GPR151 conf act inactive | GPR119 ag inactive
Cc1c(Cl)ccc(OCCCNCCN(C)C)c1C	none
COc1ccc(C(=O)NC(=S)N2CCN(Cc3ccccc3)CC2)cc1OC	none
NC(=O)C1CCN(c2ncnc3sccc23)CC1	none
Cc1ccc(NC(=O)C2C3C=CC4(O3)C2C(=O)N(CCC2=CCCCC2)C4C(=O)NC2CCCCC2)cc1Cl (centres undefined)	GPR151 ag 5.8 | GPR151 conf act inactive | GPR119 ag inactive
CC1CCCN(C(=O)Cn2nc(Cc3cccnc3)c3ccccc3c2=O)C1 (centres undefined)	none
O=c1oc2c(CN3CCOCC3)c(O)ccc2cc1-c1ccc(F)cc1	GPR151 ag 14 | GPR151 conf act inactive | GPR119 ag inactive
O=C(CCc1cn(Cc2ccc(F)cc2)c2ccccc12)NCCN1CCOCC1	none
Nc1nnc(SCC(=O)OCC(=O)Nc2ccc(Br)cc2)s1	none
CSC1=C(C#N)C(c2ccc3c(c2)OCO3)CC(=O)N1 (centres undefined)	GPR151 ag 5.1 | GPR151 conf act inactive | GPR119 ag inactive
Cc1cc(F)ccc1S(=O)(=O)Nc1cc2c(C(=O)O)c(C)oc2c2ccccc12	GPR151 ag 6.4 | GPR151 conf act inactive | GPR119 ag inactive
O=C(N/N=C/c1cccc(O)c1)c1cccnc1	GPR151 ag 5.8 | GPR151 conf act inactive | GPR119 ag inactive
O=C(N/C(=C\c1cccc([N+](=O)[O-])c1)C(=O)N1CCOCC1)c1ccco1	GPR151 ag 6.9 | GPR151 conf act inactive | GPR119 ag inactive
O=C(CSc1ccsc1[N+](=O)[O-])N1CCN(c2ccccn2)CC1	GPR151 ag 5.3 | GPR151 conf act inactive | GPR119 ag inactive
NNC(=O)CSc1nc2cccnc2s1	GPR151 ag 5.1 | GPR151 conf act inactive | GPR119 ag inactive
Oc1ccc(CCNc2nc(NCc3cccnc3)nc3c2ncn3-c2ccsc2)cc1	none
CN1CCN(c2nc(NC3CCCCC3)c3ccccc3n2)CC1	GPR151 ag 12 | GPR151 conf act inactive | GPR119 ag inactive
Cc1cc(NC(=O)NC(=O)c2ccc(Cl)c(Cl)c2)n[nH]1	GPR151 ag 6.6 | GPR151 conf act inactive | GPR119 ag inactive
N#Cc1cc2c(ccc3ccccc32)oc1=N	GPR151 ag 6.1 | GPR151 conf act inactive | GPR119 ag inactive
CCOC(=O)N/N=C(\C)c1ccc(OC)cc1O	none
Cc1ccc(Nc2nc(CSc3nnnn3-c3ccccc3)cs2)cc1	none
CCCOc1ccc(C2C(C(=O)OC)=CN(Cc3ccc(Cl)cc3)C=C2C(=O)OC)cc1OC	none
CC(C)(C)NCCOCCOc1ccccc1I	none
NS(=O)(=O)c1ccc(CNC(=O)Nc2ccc(Br)cc2Cl)cc1	GPR151 ag 8.7 | GPR151 conf act inactive | GPR119 ag inactive
OC1CCN(Cc2cccc(Oc3ccccc3)c2)CC1	none
COc1ccc(CCNC(=O)c2sc3nc(C)nc(N4CCCCC4)c3c2C)cc1OC	GPR151 ag 24.6 | GPR151 conf act inactive | GPR119 ag inactive
CCCCc1ccc(NC(=S)NN2CCOCC2)cc1	none
Cc1oc2c(CN3CCCCC3C)c(O)ccc2c(=O)c1-c1nc2ccccc2s1 (centres undefined)	none
Cc1c(C(=O)c2ccccc2)oc2ccc(NC(=O)c3cccs3)cc12	none
CCCc1nc2sc3c(NCc4ccccc4)ncnc3c2c2c1CCCC2	none
Cc1cnn(C(=S)NCc2ccco2)c1	GPR151 ag 5.1 | GPR151 conf act inactive | GPR119 ag inactive
O=C(NCCc1nc2ccccc2n1CCOc1ccc(Cl)cc1)c1ccco1	none
